For part of these data: Potency and affinity values are given separately.
Assays:
Design in all cases: scale not given: direction of the effect not stated beside the values
[1] = target: Protein translocase subunit SecA (Escherichia coli (strain K12)) (UniProt P10408); test: Assay to Identify E. coli SecA ATPase Inhibitors; assay type: functional; settings: 30 µM
[2] = target: T1, Ubiquitin-activating enzyme e1, putative (Leishmania donovani (strain BPK282A1)) (UniProt E9BSI1); test: Leishmania donovani Ubiquitin Activating Enzyme (LdE1); assay type: functional; settings: 30 µM
T1 sequence (whole entry): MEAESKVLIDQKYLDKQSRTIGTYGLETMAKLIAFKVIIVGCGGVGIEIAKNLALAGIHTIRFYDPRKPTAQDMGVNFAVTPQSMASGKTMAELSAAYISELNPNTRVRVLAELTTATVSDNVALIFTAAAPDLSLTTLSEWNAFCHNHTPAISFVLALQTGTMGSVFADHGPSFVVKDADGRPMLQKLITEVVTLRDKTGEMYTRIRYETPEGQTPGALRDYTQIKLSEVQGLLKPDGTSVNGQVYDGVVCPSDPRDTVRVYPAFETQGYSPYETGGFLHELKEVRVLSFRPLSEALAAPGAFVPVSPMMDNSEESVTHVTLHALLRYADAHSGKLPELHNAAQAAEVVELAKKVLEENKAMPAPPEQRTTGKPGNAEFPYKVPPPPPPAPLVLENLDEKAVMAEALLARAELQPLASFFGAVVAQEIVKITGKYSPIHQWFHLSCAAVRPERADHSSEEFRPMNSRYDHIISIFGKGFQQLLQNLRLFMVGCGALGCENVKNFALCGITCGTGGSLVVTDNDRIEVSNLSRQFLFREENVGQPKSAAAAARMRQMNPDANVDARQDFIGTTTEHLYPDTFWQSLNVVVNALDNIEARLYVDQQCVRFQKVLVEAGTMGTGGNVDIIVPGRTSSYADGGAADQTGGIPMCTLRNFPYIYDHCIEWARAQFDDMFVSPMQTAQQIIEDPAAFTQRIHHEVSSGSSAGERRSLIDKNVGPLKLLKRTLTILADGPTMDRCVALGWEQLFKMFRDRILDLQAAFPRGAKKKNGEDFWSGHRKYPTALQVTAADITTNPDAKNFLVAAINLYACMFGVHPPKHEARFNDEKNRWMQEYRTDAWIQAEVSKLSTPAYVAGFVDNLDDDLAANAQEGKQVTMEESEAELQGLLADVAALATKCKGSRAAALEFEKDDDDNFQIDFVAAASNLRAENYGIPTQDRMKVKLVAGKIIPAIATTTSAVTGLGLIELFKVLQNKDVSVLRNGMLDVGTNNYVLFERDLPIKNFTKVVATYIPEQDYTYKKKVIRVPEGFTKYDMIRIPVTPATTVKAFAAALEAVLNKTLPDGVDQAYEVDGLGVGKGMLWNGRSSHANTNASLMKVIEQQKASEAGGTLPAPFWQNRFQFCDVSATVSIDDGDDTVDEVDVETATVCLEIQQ

[3] = target: AMP-activated protein kinase, AMPK (Homo sapiens) (UniProt P54646+O43741+P54619+Q9UGJ0+Q9Y478+Q13131+Q9UGI9); test: AMP-dependent Kinase enzyme assay. An in vitro enzyme assay that detects ADP turnover that is directly proportional to AMPK activity. This uses naive AMPK that is activated during the assay with MK-8722; assay type: functional; settings: 30 µM
[4] = target: Sialic acid-binding Ig-like lectin 9 (Homo sapiens) (UniProt Q9Y336); test: Hs-Siglec9 ALPHAscreen SOP 20170721; settings: 10 µM
Chain of Sialic acid-binding Ig-like lectin 9 (Homo sapiens) (Q9Y336 whole entry): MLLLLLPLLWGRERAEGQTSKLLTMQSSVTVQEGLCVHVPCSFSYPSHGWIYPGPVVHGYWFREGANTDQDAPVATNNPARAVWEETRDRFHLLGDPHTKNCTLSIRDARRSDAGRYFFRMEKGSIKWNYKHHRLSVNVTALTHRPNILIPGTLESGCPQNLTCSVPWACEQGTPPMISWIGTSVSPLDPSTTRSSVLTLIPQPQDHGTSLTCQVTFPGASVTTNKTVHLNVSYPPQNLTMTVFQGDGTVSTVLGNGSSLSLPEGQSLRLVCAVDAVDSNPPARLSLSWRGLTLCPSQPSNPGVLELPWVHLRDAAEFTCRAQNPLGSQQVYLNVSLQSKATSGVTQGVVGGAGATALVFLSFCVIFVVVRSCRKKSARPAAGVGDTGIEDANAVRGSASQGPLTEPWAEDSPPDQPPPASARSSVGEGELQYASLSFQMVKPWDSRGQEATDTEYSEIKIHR

Trypanosoma cruzi = test: Trypanosoma cruzi phosphomannomutase and mannose-1-phosphate guanylyltransferase assay; assay type: functional; settings: 10 µM
[5] = target: T2, Arginase-2, mitochondrial (Homo sapiens) (UniProt P78540); test: in vitro enzyme assay to detect the production of urea directly proportional to the activity of Arginase II; assay type: functional; settings: 33.3 µM; also: in the data most compounds retested in dose-response had high values
T2 sequence (whole entry): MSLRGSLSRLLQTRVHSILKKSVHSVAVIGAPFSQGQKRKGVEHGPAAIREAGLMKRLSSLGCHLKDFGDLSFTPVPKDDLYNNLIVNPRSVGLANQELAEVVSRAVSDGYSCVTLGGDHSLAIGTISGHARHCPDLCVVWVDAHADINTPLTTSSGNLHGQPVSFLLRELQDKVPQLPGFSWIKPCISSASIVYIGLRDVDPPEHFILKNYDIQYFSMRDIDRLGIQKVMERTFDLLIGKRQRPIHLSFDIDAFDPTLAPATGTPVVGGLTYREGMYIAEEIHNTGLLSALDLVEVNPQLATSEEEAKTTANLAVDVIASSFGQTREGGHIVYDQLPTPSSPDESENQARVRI

[6] = target: T3, Proteasome subunit beta (Trypanosoma cruzi) (UniProt O96673); test: Trypanosoma cruzi proteasome chymotrypsin-like activity (TcProtChymo) assay.; also: in the data most compounds retested in dose-response had high values; assay type: functional; settings: 9.37 µM
T3 sequence (whole entry): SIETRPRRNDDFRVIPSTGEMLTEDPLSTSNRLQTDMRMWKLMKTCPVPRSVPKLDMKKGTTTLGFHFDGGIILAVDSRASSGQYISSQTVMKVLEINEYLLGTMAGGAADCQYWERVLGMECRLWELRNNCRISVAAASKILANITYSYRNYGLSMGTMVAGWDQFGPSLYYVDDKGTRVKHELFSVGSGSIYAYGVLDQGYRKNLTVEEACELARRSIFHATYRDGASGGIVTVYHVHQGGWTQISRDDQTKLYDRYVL

Homo sapiens = organism: Homo sapiens; test: To identify inhibition of the IFN signalling (Jak-Stat) pathway via expression of an eGFP reporter gene under the control of an IFN-stimulated response element (ISRE) containing MxA promoter.; assay type: functional; settings: 30 µM
[7] = target: T4, Tyrosyl-tRNA synthetase, putative (Trypanosoma cruzi (strain CL Brener)) (UniProt Q4DSP6); test: Trypanosoma cruzi tyrosyl tRNA synthetase (TcYRS) _High Tyrosine SOP; assay type: functional; settings: 30 µM; also: in the data most compounds retested in dose-response had high values
T4 sequence (whole entry): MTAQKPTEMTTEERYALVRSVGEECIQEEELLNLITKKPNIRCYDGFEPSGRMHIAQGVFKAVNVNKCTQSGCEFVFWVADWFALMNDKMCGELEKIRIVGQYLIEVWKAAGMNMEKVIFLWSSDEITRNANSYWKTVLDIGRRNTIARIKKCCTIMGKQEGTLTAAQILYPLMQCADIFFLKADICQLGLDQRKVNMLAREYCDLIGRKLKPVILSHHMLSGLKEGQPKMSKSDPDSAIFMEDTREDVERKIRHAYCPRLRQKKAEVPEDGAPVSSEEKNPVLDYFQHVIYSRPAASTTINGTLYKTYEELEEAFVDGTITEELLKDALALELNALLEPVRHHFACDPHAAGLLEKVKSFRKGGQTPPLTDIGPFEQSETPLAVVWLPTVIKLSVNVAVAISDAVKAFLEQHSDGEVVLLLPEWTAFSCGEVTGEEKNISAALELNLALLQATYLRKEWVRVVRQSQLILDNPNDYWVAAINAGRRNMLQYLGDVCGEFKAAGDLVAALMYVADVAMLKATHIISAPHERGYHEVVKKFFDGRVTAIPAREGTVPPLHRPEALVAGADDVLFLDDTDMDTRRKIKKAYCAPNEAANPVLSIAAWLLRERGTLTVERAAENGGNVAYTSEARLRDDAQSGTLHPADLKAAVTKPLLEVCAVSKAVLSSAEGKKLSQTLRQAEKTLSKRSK

[8] = target: T4, Tyrosyl-tRNA synthetase, putative (Trypanosoma cruzi (strain CL Brener)); test: Trypanosoma cruzi tyrosyl tRNA synthetase (TcYRS) SOP; assay type: functional; settings: 30 µM
[9] = target: Chromo domain-containing protein 1 (Saccharomyces cerevisiae (strain ATCC 204508 / S288c) (Baker's yeast)) (UniProt P32657); test: ScCHD-1 Enzyme Inhibition Assay; assay type: functional; settings: 30 µM; also: in the data most compounds retested in dose-response had high values
Chain of Chromo domain-containing protein 1 (Saccharomyces cerevisiae (strain ATCC 204508 / S288c) (Baker's yeast)) (P32657 whole entry, the tested form may be a part): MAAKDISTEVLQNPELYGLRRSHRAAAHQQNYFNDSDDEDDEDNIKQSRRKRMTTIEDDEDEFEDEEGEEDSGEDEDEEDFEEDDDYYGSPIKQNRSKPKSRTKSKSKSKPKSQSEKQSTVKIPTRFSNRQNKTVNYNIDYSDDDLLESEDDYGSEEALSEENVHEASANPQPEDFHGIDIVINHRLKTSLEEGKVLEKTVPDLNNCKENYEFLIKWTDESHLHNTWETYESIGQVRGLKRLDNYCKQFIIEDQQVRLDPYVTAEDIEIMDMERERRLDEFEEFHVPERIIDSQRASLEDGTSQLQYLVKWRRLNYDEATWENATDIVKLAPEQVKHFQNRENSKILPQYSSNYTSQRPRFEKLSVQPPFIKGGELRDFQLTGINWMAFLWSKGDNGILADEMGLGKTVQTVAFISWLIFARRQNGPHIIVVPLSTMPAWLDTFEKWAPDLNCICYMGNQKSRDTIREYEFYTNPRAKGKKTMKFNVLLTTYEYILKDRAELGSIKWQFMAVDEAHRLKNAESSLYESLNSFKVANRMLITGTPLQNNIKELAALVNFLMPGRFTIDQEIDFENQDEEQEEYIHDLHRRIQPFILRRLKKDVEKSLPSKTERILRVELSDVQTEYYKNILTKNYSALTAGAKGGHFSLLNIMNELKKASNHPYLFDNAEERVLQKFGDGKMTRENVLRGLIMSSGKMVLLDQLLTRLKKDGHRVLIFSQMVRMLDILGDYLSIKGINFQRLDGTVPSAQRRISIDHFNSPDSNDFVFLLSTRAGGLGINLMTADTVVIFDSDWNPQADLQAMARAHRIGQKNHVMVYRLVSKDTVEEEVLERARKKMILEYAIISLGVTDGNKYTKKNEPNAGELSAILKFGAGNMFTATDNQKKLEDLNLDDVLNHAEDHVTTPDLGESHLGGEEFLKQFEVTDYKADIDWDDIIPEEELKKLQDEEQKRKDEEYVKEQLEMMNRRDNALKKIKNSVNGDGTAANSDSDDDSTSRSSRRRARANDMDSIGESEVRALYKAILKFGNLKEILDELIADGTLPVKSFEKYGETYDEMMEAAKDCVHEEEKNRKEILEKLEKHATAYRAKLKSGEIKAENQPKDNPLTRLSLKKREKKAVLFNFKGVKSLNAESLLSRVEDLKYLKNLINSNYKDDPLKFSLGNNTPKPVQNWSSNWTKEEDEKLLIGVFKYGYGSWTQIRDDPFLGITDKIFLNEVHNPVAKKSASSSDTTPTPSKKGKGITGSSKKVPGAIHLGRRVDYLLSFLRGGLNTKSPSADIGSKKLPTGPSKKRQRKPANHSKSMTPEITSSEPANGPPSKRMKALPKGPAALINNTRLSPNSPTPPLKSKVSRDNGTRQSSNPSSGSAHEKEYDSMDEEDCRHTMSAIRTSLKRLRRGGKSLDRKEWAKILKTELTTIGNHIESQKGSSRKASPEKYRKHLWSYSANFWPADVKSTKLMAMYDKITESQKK

Chain of Protein translocase subunit SecA (Escherichia coli (strain K12)) (P10408 whole entry): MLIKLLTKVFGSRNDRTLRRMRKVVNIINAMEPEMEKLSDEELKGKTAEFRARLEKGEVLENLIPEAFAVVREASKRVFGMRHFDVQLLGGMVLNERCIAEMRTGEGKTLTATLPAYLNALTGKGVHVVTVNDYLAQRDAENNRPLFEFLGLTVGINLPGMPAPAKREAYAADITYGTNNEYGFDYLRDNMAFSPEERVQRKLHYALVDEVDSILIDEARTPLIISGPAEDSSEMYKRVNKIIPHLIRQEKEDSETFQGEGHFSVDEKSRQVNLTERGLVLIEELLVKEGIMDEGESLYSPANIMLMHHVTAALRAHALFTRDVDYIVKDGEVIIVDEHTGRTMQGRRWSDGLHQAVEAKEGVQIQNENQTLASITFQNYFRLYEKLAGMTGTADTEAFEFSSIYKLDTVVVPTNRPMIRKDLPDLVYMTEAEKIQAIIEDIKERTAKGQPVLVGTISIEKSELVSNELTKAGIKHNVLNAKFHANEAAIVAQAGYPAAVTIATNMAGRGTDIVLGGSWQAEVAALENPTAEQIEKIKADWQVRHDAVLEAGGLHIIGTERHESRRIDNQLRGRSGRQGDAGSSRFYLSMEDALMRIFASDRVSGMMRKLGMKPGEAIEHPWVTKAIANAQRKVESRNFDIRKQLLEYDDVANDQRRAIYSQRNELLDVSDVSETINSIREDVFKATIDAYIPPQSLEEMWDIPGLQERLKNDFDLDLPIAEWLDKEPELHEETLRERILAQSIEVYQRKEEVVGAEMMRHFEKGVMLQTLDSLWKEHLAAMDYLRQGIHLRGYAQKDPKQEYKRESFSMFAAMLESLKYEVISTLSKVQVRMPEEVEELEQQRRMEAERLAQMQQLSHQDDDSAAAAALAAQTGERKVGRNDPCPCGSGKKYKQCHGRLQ

Row | Structure (SMILES) | Percent Effect [1] | Percent Effect [2] | Percent Effect [3] | Percent Effect [4] | Percent Effect (Trypanosoma cruzi) | Percent Effect [5] | Percent Effect [6] | Percent Effect (Homo sapiens) | Percent Effect [7] | Percent Effect [8] | Percent Effect [9]
1 | CCOc1ccc(CNCCCn2ccnc2)cc1Br | -0.283% | 12% | -3.14% | 3.52% | -3.34% | -6.51% | 12.8% | 9.57% | 6.35% | 10.3% | -10.4%
2 | Cc1nn(C)c(C)c1CC(=O)N1CCC(Nc2cccnn2)CC1 | -5.77% | -13.2% | -1.31% | -4.49% | 9.59% | -1.92% | 5.85% | 9.42% | 5.39% | 9.76% | -11.7%
3 | COc1c(C2CCCN2Cc2csc(C(C)C)n2)c(C)nn1C (stereo unspecified) | -0.655% | 18.2% | -4.6% | -3.17% | -8.99% | 4.63% | 17.6% | 37.8% | 1.94% | 2.44% | -7.12%
4 | CCc1cnc(CN(C(C)=O)C2CCN(CCS(C)(=O)=O)C2)o1 (stereo unspecified) | -2.33% | 6.94% | -4.16% | 16.1% | 0.291% | 9.27% | 13.3% | 10.7% | 4.21% | 10.3% | -8.92%
5 | O=C1NCC2(CCCN(CCc3ccccc3)C2)Oc2ccccc21 (stereo unspecified) | -3.06% | 6.76% | 2.18% | -8.67% | -3.36% | 2.55% | 6.86% | 15.8% | -1.07% | 6.49% | -14.2%
6 | CCN(CC)C(=O)CCc1c(C)nc2cc(O)nn2c1C | -1.3% | 0% | -288% | 0.0855% | -3.99% | -1.18% | 24.1% | 3.53% | 4.25% | 7.79% | -6.56%
7 | Cc1ccc(CN2CCC3(CC2)CC(c2cccnc2)CO3)s1 (stereo unspecified) | -5.83% | 5.41% | 1.22% | -3.96% | 0% | 7.08% | 4.65% | 0.622% | 8.91% | 11% | -2.92%
8 | CC1CN(C(=O)CN(Cc2ccccc2Br)C2CC2)CCO1 (stereo unspecified) | -1.13% | 0% | 4.5% | 0.479% | 3.82% | -3.16% | -4.77% | 13.8% | 3.81% | 7.06% | -7.55%
9 | O=C(NCC1CCCO1)c1c(-n2cnnn2)sc2c1CCC2 (stereo unspecified) | -5.27% | 5.26% | 6.31% | -1.47% | -2.82% | 3.55% | 17.6% | -12.3% | 3.19% | 7.79% | -4.34%
10 | Cc1ccc(C2CSCCN2C(=O)c2ccc(C(N)=O)cc2)o1 (stereo unspecified) | -2.99% | 5.41% | -7.52% | 13.6% | 1.47% | 20.6% | 10% | -21.9% | 4.3% | 11.1% | -2.9%
11 | Cc1noc(CN2CCC(c3ccnn3CCO)CC2)n1 | -3.55% | 12.7% | -1.18% | -2.56% | 8.59% | -0.76% | 8.76% | 4.82% | 6.4% | 16.5% | -6.79%
12 | Cn1ccc(C(=O)N2CCC[C@]3(C[C@@H](OCc4ccccn4)CO3)C2)n1 | -3.65% | 13.5% | 2.83% | -1.64% | -2.64% | 8.6% | 15.1% | 2.73% | 8.65% | 17.9% | -1.5%
13 | O=C(c1ccc2c(c1)OCO2)N1CCCC(n2cccn2)C1 (stereo unspecified) | -1.59% | 10.8% | -7.46% | -3.52% | 7.64% | -4.01% | 3.24% | 27.9% | 8.37% | 11.1% | -7.12%
14 | CS(=O)(=O)N[C@@H]1CCO[C@]2(CCN(C(=O)c3cnccn3)C2)C1 | -3.71% | 10.8% | 1.74% | -2.86% | 1.07% | 0.955% | 22.7% | 5.57% | 7.57% | 17.9% | 2.48%
15 | N#Cc1ccc(C(=O)N2CCC3(CC2)C(=O)Nc2ccccc23)cn1 | -4.93% | 8.11% | 0.0753% | 1.98% | -0.684% | 2.73% | 9.87% | 0.335% | 10.8% | 18.5% | -4.78%
16 | Cc1cc(C)n(CC2CN(Cc3nc(-c4ccoc4)no3)CCO2)n1 (stereo unspecified) | -0.455% | 16.2% | -10.1% | 0.775% | 6.51% | -2.81% | 5.22% | 7.72% | 3.45% | 18.5% | -11.6%
17 | CCc1nc(CN(C)CC2CCN(CC(C)O)CC2)no1 (stereo unspecified) | -2.22% | 0% | -8.55% | 0.164% | 9.46% | -2.86% | 1.03% | -23.1% | 2.65% | 7.32% | -1.75%
18 | CC(NC(=O)NCC1(N2CCCCC2)CCCCC1)c1nncn1C (stereo unspecified) | -6.18% | 18.4% | -2.65% | 0.417% | 1.03% | 0% | -0.931% | 5.56% | 9.36% | 18.5% | -6%
19 | COc1cccc(CN(C)C(=O)CN2CC(n3nc(C)cc3C)C2)c1 | -0.578% | -73.7% | 0.521% | -5.84% | 1.27% | 1.18% | 24.3% | 23.1% | 26.6% | 39% | -4.54%
20 | COCCC(=O)N1CC[C@@H]2O[C@@H](C)C[C@H]2C1 | -6.08% | 8% | 0.716% | 0.473% | 2.36% | -3.96% | 6.61% | 15.7% | 6.38% | 11.5% | -7.49%
21 | CC(NC(=O)CNCCn1cccn1)c1ccc2c(c1)OCCO2 (stereo unspecified) | -2.65% | -7.79% | 0.13% | 7.51% | 5.62% | 1.07% | 7.6% | -0.448% | 8.74% | 9.76% | -7.52%
